“And” between values parts separate entries of the source, which are not always exact repeats. Equal entries are not always repeated. Inconclusive results are not listed. The source made the active and inactive calls. Unless noted, calls come from the whole dose curve; as a rule, active = well fitted curve in the direction sought with a large enough effect; inconclusive = small, poorly fitted or top-dose-only effect, or another doubt; inactive = no such curve, though single readings can be large; an effect the other way counts as inactive or inconclusive.
Assays:
[1] = qHTS profiling of the MIPE4 collection as inhibitors of Plasmodium falciparum (3D7) proliferation (AID 743344; call rule not given here;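 note: scaled between DMSO vehicle wells and 0.29 µM artemisinin as full inhibition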); details: P. falciparum 3D7 in erythrocytes, SYBR Green DNA fluorescence, 72 h; at 28.5 µM unless noted
Method in brief: (§1)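 Parasite DNA was quantified by SYBR Green I fluorescence (ex 485, em 535 nm) after overnight lysis in saponin/Triton buffer at room temperature. Cultures at 0.3% parasitemia and 2.5% hematocrit were first exposed to compound for 72 h at 37 C; signals were normalised to artemisinin (0.29 uM) and vehicle wells.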

[2] = qHTS profiling of the MIPE4 collection as inhibitors of Plasmodium falciparum (DD2) proliferation (Rep 2) (AID 743346; call rule not given here); details: P. falciparum Dd2 in erythrocytes, SYBR Green DNA, 72 h; at 28.5 µM unless noted
Method in brief: as §1

[3] = High-throughput drug toxicity screening in the BPDCN cell line Cal-1 (AID 1224825; call rule not given here); details: Cal-1 BPDCN cell viability, qHTS; at 45.8 µM (top of the series) unless noted
Method in brief: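 CellTiter-Glo luminescence after 48 h compound exposure; percent activity scaled with DMSO as 100% and bortezomib (9.2 uM final) as 0%. Cal-1 cells seeded at 500/well in RPMI, 10% FBS, no phenol red.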

[4] = qHTS assay for measurement of the activity of small molecule inhibitors on Zika virus induced Caspase-3 activity in human astrocytoma cells (AID 1224859);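 note: plate controls were ZIKV-infected untreated cells for no effect and uninfected cells for full effect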
Method in brief: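 In SNB-19 cells plated at 250 cells/well and grown 16-20 h, compounds were applied 1 h before ZIKV (2 FFU/cell). Six hours later caspase-3/7 luminescence was recorded.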

[5] = qHTS Screen of the MIPE 4.0 Collection Against Ewings Sarcoma (RDES) (AID 1259252); note: nearly all actives have a fitted effect of over 35% in size; note: potency is the fitted concentration of half-maximal effect
Method in brief: (§2)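 Viability screen: 48 h incubation at 37C, 95% humidity, 5% CO2 with serially titrated compound, followed by CellTiter-Glo readout.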

[6] = qHTS Screen of the MIPE 4.0 Collection Against Ewings Sarcoma (TC71) (AID 1259253); note: nearly all actives have a fitted effect of over 40% in size; note: potency is the fitted concentration of half-maximal effect
Method in brief: as §2

[7] = qHTS Screen of the MIPE 4.0 Collection Against Ewings Sarcoma (EW8) (AID 1259255); note: nearly all actives have a fitted effect of over 35% in size; note: potency is the fitted concentration of half-maximal effect;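 for viability: 100% = DMSO-treated cells and 0% = medium-only wells without cells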
Method in brief: as §2

[8] = qHTS Screen of the MIPE 4.0 Collection Against Ewings Sarcoma (TC32) (AID 1259256); note: nearly all actives have a fitted effect of over 45% in size; note: potency is the fitted concentration of half-maximal effect
Method in brief: as §2

[9] = qHTS assay to identify small molecule inhibitors of chordoma cells - UCH-1 (AID 1259355); note: % is set by controls: 0 for no effect and ±100 for the full control effect; nearly all actives have a fitted effect of over 55% in size
Method in brief: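 Screening used approved and investigational drugs in 15-point titration against 800 seeded cells per well. A fixed combination of auranofin with camptothecin, doxorubicin, rubitecan and topotecan followed compound addition, and growth was scored by CellTiter-Glo after 48hr.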

[10] = qHTS assay to identify small molecule inhibitors of chordoma cells - UCH-2 (AID 1259356); note: % is set by controls: 0 for no effect and ±100 for the full control effect
[11] = P-glycoprotein substrates identified in KB-8-5-11 adenocarcinoma cell line, qHTS therapeutic library screen (AID 1346987); note: nearly all actives have a fitted effect of over 65% in size; note: potency is the fitted concentration of half-maximal effect
Method in brief: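 Human cervical adenocarcinoma KB-8-5-11 cells, selected in colchicine to over-express P-gp and assayed without it, were exposed for 72 h to titrated compounds. An ATP-based luminescent viability signal gave AC50.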

[12] = High-throughput drug toxicity screening in the BPDCN cell line Gen2.2 (AID 1224824; call rule not given here;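 note: cells exposed to compounds for 48 h before reading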); details: Gen2.2 BPDCN cells; at 45.8 µM (top of the series) unless noted
Method in brief: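 Gen2.2 cells, 500 per well in phenol red-free RPMI with 10% FBS, exposed to compounds 48 h at 37 C, 5% CO2; viability by CellTiter-Glo luminescence. Percent activity scaled to DMSO (100%) and 9.2 uM bortezomib final (0%).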

[13] = qHTS profiling of the MIPE4 collection as inhibitors of Plasmodium falciparum (DD2) proliferation (AID 743345; call rule not given here); details: P. falciparum Dd2 in erythrocytes, SYBR Green DNA, 72 h; at 28.5 µM unless noted
Method in brief: as §1

[14] = qHTS profiling of the MIPE4 collection as inhibitors of Plasmodium falciparum (HB3) proliferation (AID 743347; call rule not given here;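 note: plate controls were DMSO vehicle wells for no effect and artemisinin wells for full effect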); details: P. falciparum HB3 in erythrocytes, SYBR Green DNA, 72 h; at 28.5 µM unless noted
Method in brief: as §1

[15] = qHTS assay for measurement of the activity of small molecule inhibitors on Zika virus induced Caspase-3 activity in human iPSC derived neural progenitor cells (hNPCs) (AID 1224857); note: nearly all actives have a fitted effect of over 65% in size; note: potency is the fitted concentration of half-maximal effect
Method in brief: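 Caspase-3/7 induction by a 6-hour ZIKV infection was quantified with a luminescent Caspase-Glo 3/7 reagent incubated 30 minutes at room temperature. Compounds were preincubated with hNPCs for 1 hour; inhibition was calculated against uninfected and infected control wells.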

[16] = P-glycoprotein substrates identified in KB-3-1 adenocarcinoma cell line, qHTS therapeutic library screen (AID 1346986); note: nearly all actives have a fitted effect of over 60% in size
Method in brief: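 Viability by CellTiter-Glo after 72 h compound exposure at 37 degree C, 5% CO2. Cytotoxic call: curve class -1.1 to -2.4, maximum response >50%, AC50 < 10 uM, compared across KB-3-1 and P-gp-overexpressing KB-8-5-11.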

[17] = Identifying Small Molecule Inhibitors of Pancreatic Cancer Stem Cells (Panc1, Spheroid) (AID 1259359); details: Panc1 spheroid cancer stem cell viability;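 note: potency is the fitted concentration of half-maximal effect; compound exposure lasted 48 h before reading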
Method in brief: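 Luminescent ATP readout (CellTiter-Glo) quantifies surviving cells after a 48 h drug incubation. Normalization uses DMSO wells as no inhibition and media-only wells as full inhibition; bortezomib served as positive control.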

C[N+]1(C)[C@@H]2CC(OC(=O)[C@H](CO)c3ccccc3)C[C@H]1[C@H]1O[C@@H]12 (stereo partly specified)
parasite growth, % of DMSO control [1]: 93.9%
parasite growth, % of control (lower = inhibition) [2]: 84.8%
viability (% of control) [3]: 130%
Potency [4]: inactive
Potency [5]: inactive
Potency [6]: inactive
Potency [7]: inactive
Potency [8]: inactive
Potency [9]: inactive
outcome [10]: inactive
Potency [11]: inactive

CN1C[C@H]2c3ccccc3Oc3ccc(Cl)cc3[C@@H]2C1
cell viability, % of control (lower = more cytotoxic) [12]: 54.1%
Potency [11]: inactive

CC(C)(C)OC(=O)N[C@H]1CCCCCC=C[C@@H]2C[C@@]2(C(=O)NS(=O)(=O)C2CC2)NC(=O)[C@@H]2C[C@@H](OC(=O)N3Cc4cccc(F)c4C3)CN2C1=O
parasite growth, % of DMSO control [1]: 11.7%
parasite growth remaining, % of DMSO control (lower = more inhibition) [13]: 40.6%
parasite growth, % of control (lower = inhibition) [2]: 10.1%
growth, % of control [14]: 4.63%
viability (% of control) [3]: 99.3%
Potency [15]: inactive
Potency [4]: inactive
Potency [8]: inactive
Potency [11]: inactive

NC(=S)c1ccc[n+]([C@@H]2O[C@@H](COP(=O)([O-])OP(=O)(O)OC[C@H]3O[C@@H](n4cnc5c(N)ncnc54)[C@H](OP(=O)(O)O)C3O)C(O)C2O)c1 (stereo partly specified)
Potency [15]: inactive

CC=CCC=CCCC(=O)[C@H]1O[C@@H]1C(N)=O
viability (% of control) [3]: 15.5%
Potency [15]: inactive
Potency [4]: inactive
Potency [11]: inactive

COc1cc(O)c2c(c1)C(=O)c1cc(C)cc(O)c1C2=O
parasite growth, % of DMSO control [1]: 81.1% [at 9.64 µM]
parasite growth remaining, % of DMSO control (lower = more inhibition) [13]: 92.9% [at 9.64 µM]
parasite growth, % of control (lower = inhibition) [2]: 84.4% [at 9.64 µM]
Potency [15]: inactive
Potency [4]: inactive
Potency [6]: inactive
Potency [8]: inactive
Potency [11]: inactive

O=c1cc(-c2cccc3c2Sc2ccccc2S3)oc(N2CCOCC2)c1
parasite growth remaining, % of DMSO control (lower = more inhibition) [13]: 90.2%
parasite growth, % of control (lower = inhibition) [2]: 61.1%
growth, % of control [14]: 39.5%
viability (% of control) [3]: 35.7%
Potency [15]: inactive
Potency [4]: inactive
Potency [16]: inactive
Potency [11]: inactive

Cc1[nH]c(C=C2C(=O)Nc3ccc(S(=O)(=O)Cc4c(Cl)cccc4Cl)cc32)c(C)c1C(=O)N1CCC[C@H]1CN1CCCC1
parasite growth, % of DMSO control [1]: 6.34%
parasite growth remaining, % of DMSO control (lower = more inhibition) [13]: 8.07%
parasite growth, % of control (lower = inhibition) [2]: 12%
growth, % of control [14]: 5.52%
viability (% of control) [3]: 2.43%
Potency [15]: inactive
Potency [4]: inactive
Potency [8]: 37.2 µM (active)
Potency [11]: inactive

O=c1c(-c2ccc(O)cc2)coc2cc(O)ccc12
parasite growth, % of control (lower = inhibition) [2]: 89.3%
growth, % of control [14]: 89.3%
viability (% of control) [3]: 109%
Potency [15]: 11.2 µM (active)
Potency [5]: 11.8 µM (active)
Potency [7]: inactive

Nc1ncnc2c1ncn2[C@@H]1O[C@H](COP(=O)(O)OP(=O)(O)OP(=O)(O)OP(=O)(O)OC[C@@H]2O[C@H](n3cnc4c(N)ncnc43)[C@@H](O)C2O)C(O)[C@H]1O (stereo partly specified)
Potency [15]: inactive

CC(=O)Nc1ccc([C@H](C)C(=O)Nc2ncc(C(C)C)s2)cc1
parasite growth, % of DMSO control [1]: 5.36%
parasite growth remaining, % of DMSO control (lower = more inhibition) [13]: 104%
parasite growth, % of control (lower = inhibition) [2]: 7.23%
growth, % of control [14]: 2.84%
viability (% of control) [3]: 6.1%
Potency [15]: 14.8 µM (active)
Potency [5]: 2.96 µM (active)
Potency [6]: 2.96 µM (active)
Potency [7]: 5.9 µM (active)
Potency [8]: 4.18 µM (active)
Potency [17]: 8.33 µM (active)
Potency [11]: 3.72 µM (active) and 3.66 µM (active)

O=C(O)c1cc(O)c2c(c1)C(=O)c1cccc(O)c1C2=O
parasite growth, % of DMSO control [1]: 62.1% [at 57.5 µM]
parasite growth remaining, % of DMSO control (lower = more inhibition) [13]: 73.9% [at 57.5 µM]
parasite growth, % of control (lower = inhibition) [2]: 43.2% [at 57.5 µM]
growth, % of control [14]: 44.1% [at 57.5 µM]
viability (% of control) [3]: 124% [at 92.2 µM]
Potency [15]: 38.2 µM (active)
Potency [5]: inactive
Potency [6]: inactive
Potency [8]: inactive
Potency [11]: inactive
